The list is not random: actives were taken first. Their share in the collection is about 3.4%.
MITF inh: MITF inhibitors, primary screen, biochemical, AlphaScreen, human | AlphaScreen MITF homodimerization, bead proximity signal | 0.91% of 650,000 active | inhibition, % at 2.6 µM | Microphthalmia-associated transcription factor (Homo sapiens), O75030 | AID 1259374, 2018; in the data active means inhibition above about 50%;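 further: 0% = vehicle wells with protein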
Target sequence (O75030 whole entry, looked up): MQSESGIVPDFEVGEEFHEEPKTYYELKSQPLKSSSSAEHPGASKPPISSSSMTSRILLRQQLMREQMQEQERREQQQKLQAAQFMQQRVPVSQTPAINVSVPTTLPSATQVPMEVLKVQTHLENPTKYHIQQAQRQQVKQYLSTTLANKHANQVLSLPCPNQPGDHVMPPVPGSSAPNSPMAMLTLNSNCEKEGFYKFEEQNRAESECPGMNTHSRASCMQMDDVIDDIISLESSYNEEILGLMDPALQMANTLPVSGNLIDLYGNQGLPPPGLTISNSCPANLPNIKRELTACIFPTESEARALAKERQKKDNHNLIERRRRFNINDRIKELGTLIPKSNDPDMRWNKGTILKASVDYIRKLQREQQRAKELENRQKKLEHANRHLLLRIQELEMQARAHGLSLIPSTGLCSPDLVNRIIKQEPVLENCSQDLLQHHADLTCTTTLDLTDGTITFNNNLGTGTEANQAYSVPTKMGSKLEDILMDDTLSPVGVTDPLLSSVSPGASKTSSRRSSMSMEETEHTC
FBW7 activator: FBW7 E3 ligase activators, primary screen, biochemical, AlphaScreen, human; AID 1259310, 2017; AlphaScreen FBW7–phospho-cyclin E peptide binding, activator screen; 0.13% of 650,000 active; normalized activity (activation), % at 26.1 µM; in the data active means normalized activity above about 1.9%;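 further: purified mutant Fbw7 with reduced substrate affinity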
TEAD-YAP block: TEAD-YAP interaction inhibition, primary screen, TEAD-YAP interaction inhibitor project, luminescence, HEK-TIYL cells | TEAD-Gal4/YAP UAS-luciferase luminescence | inhibition, % at 9.12 µM | 1.4% of 640,000 active; in the data active means inhibition above about 32%;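 further: 0% = median of test compound wells and 100% = reference inhibitor wells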
GPR151 ag: activators of human GPR151, primary screen, cell-based, PathHunter beta-arrestin, luminescence | G-protein coupled receptor 151 (Homo sapiens), Q8TDV0 | PathHunter beta-arrestin GPR151 cells | activation, % at 11.2 µM | 1% of 650,000 active; in the data active means activation above about 4.9%;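 further: 0% = median of compound wells and 100% = cells with positive control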
MITF inh conf: MITF inhibitors, retest of hits, confirmation, biochemical, AlphaScreen, triplicate; shares compounds with MITF inh; AlphaScreen MITF homodimerization, biotin/His-MITF beads; inhibition, % at 2.6 µM; 16% of 4,700 active;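 active means inhibition above a cutoff derived from the DMSO control wells, cut at about 28% in these data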;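 further: 0% = MITF dimer wells with DMSO only; inhibitors lower the bead chemiluminescence by keeping MITF from dimerizing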
AS interf DR: AlphaScreen optical interference compounds, dose response, counter-screen, biochemical, HTS. shares compounds with MITF inh. AlphaScreen optical interference counterscreen, cell-free. IC50, µM. 6% of 480 active; call rule not given here
AS interf ctr: AlphaScreen optical interference compounds, counter-screen for MITF inhibitor project, biochemical, triplicate. inhibition, % at 2.6 µM. LysRS AlphaScreen counterscreen, signal interference. 7.6% of 4,700 active. shares compounds with MITF inh;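 active means inhibition above a cutoff derived from the DMSO control wells, cut at about 30% in these data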
* marks the source's active call; other numbers are inactive results; / = no result given.

SMILES | MITF inh | FBW7 activator | TEAD-YAP block | GPR151 ag | MITF inh conf | AS interf ctr | others
O=C(N/N=C/c1ccc(O)c(I)c1)c1ccc2c(c1)OCCO2 | -12 | 0 | -15 | 1 | / | /
O=C1c2ccccc2C(=O)N1c1ncc(Cc2ccc(Cl)cc2)s1 | 59* | 0 | 14 | -1 | 12 | 18
CCc1ccc(NC(=O)C(=O)NCC(C)O)cc1 (stereo not given) | 10 | 0 | -35 | -1 | / | /
O=C(Nc1c2c(nn1-c1ccc(Cl)cc1)CS(=O)(=O)C2)c1ccc(Cl)cc1 | -1 | 0 | 2 | 1 | / | /
O=C(C1CCCN(Cc2ccc(Br)cc2)C1)N1CCCCC1 (stereo not given) | 60* | 0 | 12 | 0 | 7 | -3
COc1ccc(S(=O)(=O)N2CCCCC2C(=O)O)cc1 (stereo not given) | 68* | 0 | 8 | 0 | 10 | 15
COCCn1c(=S)[nH]c2cc(C(=O)NC(C)C)ccc2c1=O | 5 | 0 | -4 | 2 | / | /
COC(=O)C1=C(C(=O)OC)[C@@H]2N(Cc3ccccc3)c3ccccc3[C@@]23C[C@@H](CO)N(C(=O)NC2CCCCC2)C3=N1 | -2 | 0 | / | 3 | / | /
O=C(O)CCC(NCc1ccco1)C(=O)O (stereo not given) | 62* | 0 | 8 | 0 | 56* | 9 | AS interf DR=>6.8
Cc1cnc(C(=O)OCC(=O)Nc2cc([N+](=O)[O-])ccc2F)cn1 | 15 | 0 | 1 | -2 | / | /
O=C(CCn1nc(-c2ccc(Cl)cc2)ccc1=O)NC1CCCCC1 | 4 | 0 | -4 | 1 | / | /
CCNCC(=O)c1[nH]c(C)c(C(C)=O)c1C | 51* | 0 | 6 | 0 | -4 | -4
Cc1cc(C(=O)N2CCN(CC(=O)c3cccs3)CC2)no1 | 61* | 0 | -4 | 0 | 7 | 12
CN1CCN(CCOCCOc2ccccc2[N+](=O)[O-])CC1 | 78* | 0 | 3 | 0 | 7 | 22
CN(Cc1cc(Cl)c(O)c2ncccc12)C1CCCCC1 | 106* | -1 | 70* | 2 | 104* | 101*
O=C(N/N=C/c1cc(O)ccc1Br)c1ccncc1 | 114* | 1 | 77* | 0 | 120* | 100*
O=C(NCCO)c1ccc2nc(-c3ccco3)c(-c3ccco3)nc2c1 | 74* | -1 | 7 | -1 | 83* | 24 | AS interf DR=>6.5
O=C(CN1CCN(CC(=O)c2ccco2)CC1)Nc1ccc2c(c1)OCCO2 | 69* | -1 | 0 | -1 | 10 | 17
COc1cc(OC)cc(-c2ncc3ccccn23)c1 | 67* | -1 | 0 | 0 | 2 | 15
CCOC(=O)c1ccc(NCc2c(C)[nH]c(C(=O)OCC)c2C)cc1 | -2 | 0 | 5 | 2 | / | /
C=CCN(c1ccc(C(=O)Nc2cccc(F)c2)cc1)S(C)(=O)=O | 16 | 1 | -20 | -1 | / | /
Cc1nc(SCC(=O)Nc2cccc(C(F)(F)F)c2)c2c3c(sc2n1)CCC3 | 74* | 0 | -9 | -1 | 5 | 13
CC(C)N(CCNc1nc(NC2CCN(Cc3ccccc3)CC2)nc2c1ncn2C1CCCCC1)C(C)C | 58* | 0 | 5 | -2 | -1 | 11
COc1ccc(CN2CCC(N3CC(C)OC(C)C3)CC2)cc1OC (stereo not given) | 63* | 0 | 1 | 0 | -7 | 1
CCOCCn1c(=NC(=O)c2ccccc2F)sc2cc(OC)c(OC)cc21 | 2 | 1 | -2 | -2 | / | /
SMILES | MITF inh | FBW7 activator | TEAD-YAP block | GPR151 ag | MITF inh conf | AS interf ctr | others
COCCn1c(C)nnc1SCC(N)=O | 83* | 1 | 16 | -1 | 6 | 5
COc1ccc2c(c1)C1NC(=S)N(c3cccc(C)c3)C(C)(O2)C1C(=O)Nc1ccc(C)cc1C (stereo not given) | 57* | 0 | 6 | 1 | 31* | 20 | AS interf DR=>5.7
O=[N+]([O-])c1cc(C(F)(F)F)ccc1NC1C2CC3CC1CC(O)(C3)C2 (stereo not given) | 23 | 0 | -25 | 4 | / | /
COc1ccc(C(=O)Nc2ccc(C(N)=O)cc2)c(OC)c1 | 5 | 0 | -18 | -4 | / | /
CS(=O)(=O)N(CC(=O)N1CCCC1)c1cccc(Br)c1 | 4 | 0 | 5 | -1 | / | /
C/C(=N\NC(=O)CC(=O)N/N=C(\C)c1ccc([N+](=O)[O-])o1)c1ccc([N+](=O)[O-])o1 | 24 | 0 | 1 | 0 | / | /
CN(C)CCN(Cc1ccccc1)Cc1ccc([N+](=O)[O-])cc1 | 66* | 0 | -8 | 0 | 5 | 2
O=C(CN1CCN(C(=O)c2cnccn2)CC1)c1cccs1 | 53* | 0 | -2 | -1 | 4 | 16
CCOc1cc(CN2CCN(C3CCCCCC3)CC2)ccc1OC | 55* | 0 | -5 | 0 | -1 | 8
O=C(CSc1nc2[nH]ncc2c(=O)n1-c1cccc(Cl)c1)NCC1CCCO1 (stereo not given) | -10 | 0 | 8 | 2 | / | /
COc1cccc(C2=NN3C(C2)c2cccc(OC)c2OC3c2cccc(Cl)c2)c1 (stereo not given) | 4 | 0 | 29 | 1 | / | /
CCOc1ccccc1N1CC(C(=O)Nc2ccccc2Cl)CC1=O (stereo not given) | -1 | 0 | 5 | 3 | / | /
COc1cccc(NC(=O)c2sc3nc(N)c(C#N)c(-c4ccc(C(C)C)cc4)c3c2N)c1 | 52* | 0 | -5 | 1 | -2 | -8
CCSc1nnc(NC(=O)c2cc(S(=O)(=O)N3CCCCC3)ccc2Cl)s1 | 57* | 0 | -7 | -1 | 12 | 16
COc1ccc(C(CNCC(=O)Nc2ccccc2-c2ccccc2)N2CCOCC2)cc1 (stereo not given) | 83* | 0 | 5 | -1 | -15 | -1
O=C(CNCc1ccco1)NCc1ccc2c(c1)OCO2 | 67* | 0 | 1 | 0 | 10 | 21
COc1cc(CN2CCN(Cc3ccccc3Cl)CC2)cc(OC)c1 | 69* | 0 | 2 | 1 | 5 | -2
Cc1ccc(-n2ncc3c(SCC(N)=O)ncnc32)c(C)c1 | 11 | 0 | -6 | 0 | / | /
CCOC(=O)C1CCN(C(=O)C2CCN(Cc3ccc(OCC)cc3)CC2)CC1 | 53* | 0 | 14 | 0 | 11 | 11
Cc1cc(=O)n(C)c(=O)n1Cc1ccccc1 | 9 | 0 | -6 | -2 | / | /
CCCS(=O)(=O)N1CCN(Cc2ccccc2F)CC1 | 57* | 0 | 6 | 0 | 0 | -4
COc1ccc(Cc2cnc(NC(=O)COc3ccc(Cl)cc3)s2)cc1 | 21 | 0 | -2 | -1 | / | /
CCCCn1nnnc1SCC(=O)Nc1cccc(C)c1 | 21 | 0 | -7 | 0 | / | /
COCC(=O)N(Cc1cc2cc(OC)ccc2nc1Cl)C1CCCC1 | 17 | 0 | 0 | -1 | / | /
O=C(c1ccccc1F)N1CCN(c2ccc(-c3ccccn3)nn2)CC1 | 119* | -1 | -23 | 0 | 110* | 101*
COc1cccc(OC)c1C(=O)Nc1ccc(-c2cn3c(C)csc3n2)cc1 | -22 | 0 | 38* | 2 | / | /
